Where “and” joins values, the source holds several entries; their conditions need not be identical. Equal entries are not always repeated. The source holds several records for some structures; these can differ, active in one and inactive in another. Calls of active or inactive are those of the source. Entries that show only a call come without a potency. Unless noted, calls come from the whole dose curve; as a rule, active = well fitted curve in the direction sought with a large enough effect in the repeat runs; inconclusive = weak or mixed curves; inactive = no such curve, though single readings can be large; an effect the other way counts as inactive or inconclusive.
How the values were obtained:
[1] = qHTS assay to identify small molecule antagonists of the thyroid receptor (TR) signaling pathway (AID 743065); note: nearly all actives have a fitted effect of over 55% in size; note: potency is the fitted concentration of half-maximal effect
In short: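 GH3.TRE-Luc rat pituitary cells (two TREs driving luciferase) were dosed with compound, then stimulated with 1 nM T3 (final) for 23.5 h at 37 C. ONE-Glo luminescence was the read-out, with CellTiter-Fluor fluorescence as the cytotoxicity counter-screen.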

[2] = test system: thyroid hormone receptor (rat, GH3 cells); assay: qHTS assay to identify small molecule agonists of the thyroid receptor (TR) signaling pathway (AID 743066; calls by dose curve)
[3] = qHTS assay to identify small molecule antagonists of the estrogen receptor alpha (ER-alpha) signaling pathway - cell viability counter screen (AID 743074; calls by dose curve;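 note: HEK293 cells carrying ER-alpha-UAS-bla reporter stimulated with 17beta-estradiol; nearly all actives have a fitted effect of over 45% in size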)
[4] = qHTS assay to identify small molecule antagonists of the estrogen receptor alpha (ER-alpha) signaling pathway using the BG1 cell line - cell viability counter screen (AID 743081);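 note: compound given together with 17beta-estradiol as the ER stimulus; series mostly up to about 70 µM; nearly all actives have a fitted effect of over 45% in size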
[5] = target: Aromatase (Homo sapiens) (UniProt P11511); assay: qHTS assay to identify aromatase inhibitors (AID 743083); note: nearly all actives have a fitted effect of over 55% in size; note: potency is the fitted concentration of half-maximal effect
Aromatase (Homo sapiens), sequence (P11511 whole entry, looked up): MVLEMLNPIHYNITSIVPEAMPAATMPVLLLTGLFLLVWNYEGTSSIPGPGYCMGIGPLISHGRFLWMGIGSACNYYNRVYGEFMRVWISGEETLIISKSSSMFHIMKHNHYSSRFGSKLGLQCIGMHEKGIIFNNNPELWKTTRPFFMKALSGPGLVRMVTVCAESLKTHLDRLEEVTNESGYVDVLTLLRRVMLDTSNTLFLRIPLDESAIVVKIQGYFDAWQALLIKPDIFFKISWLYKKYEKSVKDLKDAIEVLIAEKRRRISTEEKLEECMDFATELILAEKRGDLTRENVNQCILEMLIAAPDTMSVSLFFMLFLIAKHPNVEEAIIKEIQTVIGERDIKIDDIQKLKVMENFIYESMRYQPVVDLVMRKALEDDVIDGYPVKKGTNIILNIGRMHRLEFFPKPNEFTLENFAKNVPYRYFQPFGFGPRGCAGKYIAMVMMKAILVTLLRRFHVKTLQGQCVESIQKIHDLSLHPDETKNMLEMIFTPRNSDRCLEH

[6] = qHTS assay to identify aromatase inhibitors - cell viability counter screen (AID 743084);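 note: cells stimulated with testosterone during compound exposure; nearly all actives have a fitted effect of over 55% in size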; note: potency is the fitted concentration of half-maximal effect
[7] = target: Aryl hydrocarbon receptor (Homo sapiens) (UniProt P35869); assay: qHTS assay to identify small molecule that activate the aryl hydrocarbon receptor (AhR) signaling pathway (AID 743085);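 note: HG2L7.5c1 human HepG2 liver cells with stably integrated DRE-driven firefly reporter; series mostly up to about 70 µM; nearly all actives have a fitted effect of over 15% in size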
Aryl hydrocarbon receptor (Homo sapiens), sequence (P35869 whole entry, looked up): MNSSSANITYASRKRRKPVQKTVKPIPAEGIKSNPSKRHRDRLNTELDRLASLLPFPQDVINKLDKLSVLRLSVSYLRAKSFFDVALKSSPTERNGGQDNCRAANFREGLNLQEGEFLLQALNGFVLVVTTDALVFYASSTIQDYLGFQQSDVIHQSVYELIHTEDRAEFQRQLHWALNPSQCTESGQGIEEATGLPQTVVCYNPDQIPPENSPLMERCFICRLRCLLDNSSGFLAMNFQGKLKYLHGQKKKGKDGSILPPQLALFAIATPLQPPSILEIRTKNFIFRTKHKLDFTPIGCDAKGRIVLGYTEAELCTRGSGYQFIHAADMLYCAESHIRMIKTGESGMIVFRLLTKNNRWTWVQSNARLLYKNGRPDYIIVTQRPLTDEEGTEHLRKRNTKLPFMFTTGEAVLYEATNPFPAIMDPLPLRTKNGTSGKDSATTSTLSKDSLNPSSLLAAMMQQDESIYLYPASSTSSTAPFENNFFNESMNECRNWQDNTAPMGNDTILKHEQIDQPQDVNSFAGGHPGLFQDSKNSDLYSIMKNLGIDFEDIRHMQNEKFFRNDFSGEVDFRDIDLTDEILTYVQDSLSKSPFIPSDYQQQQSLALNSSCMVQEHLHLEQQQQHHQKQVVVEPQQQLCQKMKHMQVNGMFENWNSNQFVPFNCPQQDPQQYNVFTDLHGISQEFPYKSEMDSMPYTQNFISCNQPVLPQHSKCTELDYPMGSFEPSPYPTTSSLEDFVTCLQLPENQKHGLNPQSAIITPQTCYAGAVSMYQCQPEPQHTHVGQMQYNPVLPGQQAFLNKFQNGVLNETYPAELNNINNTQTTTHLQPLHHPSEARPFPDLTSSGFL
In short: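 Compounds were tested in HepG2 hepatocellular carcinoma cells harbouring a stably integrated luciferase gene under control of 20 DREs. Increased reporter signal after 24 h treatment at 37C was taken as AhR activation.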

[8] = qHTS assay to identify small molecule that activate the aryl hydrocarbon receptor (AhR) signaling pathway - cell viability counter screen (AID 743086); note: nearly all actives have a fitted effect of over 45% in size; note: potency is the fitted concentration of half-maximal effect
In short: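 HepG2-AhR-luc (HG2L7.5c1) cells, 4000/well, treated 24 h at 37 C with compound; viability measured as CellTiter-Fluor fluorescence after 30 min in the same wells as the luciferase read.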

[9] = qHTS assay to identify small molecule antagonists of the peroxisome proliferator-activated receptor gamma (PPARg) signaling pathway - cell viability counter screen (AID 743194); details: Potency: co-treated with 50 nM rosiglitazone; note: nearly all actives have a fitted effect of over 55% in size; note: potency is the fitted concentration of half-maximal effect
In short: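 Cytotoxicity counter screen in PPARg-bla HEK293H cells, same wells as reporter assay. Compounds plus 50 nM rosiglitazone (final) for 17 h at 37 C, then viability read by CellTiter-Glo luminescence.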

[10] = qHTS assay for small molecule agonists of the antioxidant response element (ARE) signaling pathway (AID 743202; active = well fitted activation curve with a large enough effect in the signal ratio in the repeat runs, not every such curve was filed as active; inconclusive = weak or mixed curves, or effect the other way; inactive = no such curve, though single readings can be large or run the other way; the % refers to the signal ratio)
In short: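 HepG2 ARE-bla reporter line, 2,000 cells/well; 5 h preincubation 37 C/5% CO2; compound (DMSO) 16 h 37 C; B/G FRET substrate 2 h RT; fluorescence intensity.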

[11] = qHTS assay for small molecule agonists of the antioxidant response element (ARE) signaling pathway - cell viability counter screen (AID 743203; calls by dose curve; note: nearly all actives have a fitted effect of over 55% in size; note: potency is the fitted concentration of half-maximal effect)
In short: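 Cytotoxicity was tested in parallel with the ARE reporter screen. ARE-bla HepG2 cells were exposed to compounds for 16 hrs, and viability was taken from CellTiter-Glo luminescence.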

[12] = qHTS assay for small molecule activators of the heat shock response signaling pathway (AID 743210; active = well fitted activation curve with a large enough effect in the signal ratio in the repeat runs, with a control signal flat, not every such curve was filed as active; inconclusive = weak or mixed curves; the % refers to the signal ratio;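 note: HeLa cells with beta-lactamase reporter driven by heat shock elements; series mostly up to about 63 µM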)
In short: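 Beta-lactamase reporter read-out: FRET substrate fluorescence after 2.5 h at RT, following 5 h compound treatment at 37 C of HeLa cells carrying HSE-driven bla reporter; quantitative HTS format.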

[13] = qHTS assay to identify small molecule agonists of the peroxisome proliferator-activated receptor delta (PPARd) signaling pathway - cell viability counter screen (AID 743211); note: nearly all actives have a fitted effect of over 55% in size; note: potency is the fitted concentration of half-maximal effect
In short: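 Counter screen for cytotoxicity run in parallel with the PPARd reporter screen. Beta-lactamase reporter HEK293H cells exposed to compounds 17 h; ATP-based CellTiter-Glo luminescence quantified viability.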

[14] = target: Peroxisome proliferator-activated receptor gamma (Homo sapiens) (UniProt P37231); assay: qHTS assay to identify small molecule agonists of the peroxisome proliferator-activated receptor gamma (PPARg) signaling pathway (AID 743094; active = well fitted activation curve with a large enough effect in the signal ratio in the repeat runs, not every such curve was filed as active; inconclusive = weak or mixed curves, or effect the other way; inactive = no such curve, though single readings can be large or run the other way; the % refers to the signal ratio)
Peroxisome proliferator-activated receptor gamma (Homo sapiens), sequence (P37231 whole entry, looked up): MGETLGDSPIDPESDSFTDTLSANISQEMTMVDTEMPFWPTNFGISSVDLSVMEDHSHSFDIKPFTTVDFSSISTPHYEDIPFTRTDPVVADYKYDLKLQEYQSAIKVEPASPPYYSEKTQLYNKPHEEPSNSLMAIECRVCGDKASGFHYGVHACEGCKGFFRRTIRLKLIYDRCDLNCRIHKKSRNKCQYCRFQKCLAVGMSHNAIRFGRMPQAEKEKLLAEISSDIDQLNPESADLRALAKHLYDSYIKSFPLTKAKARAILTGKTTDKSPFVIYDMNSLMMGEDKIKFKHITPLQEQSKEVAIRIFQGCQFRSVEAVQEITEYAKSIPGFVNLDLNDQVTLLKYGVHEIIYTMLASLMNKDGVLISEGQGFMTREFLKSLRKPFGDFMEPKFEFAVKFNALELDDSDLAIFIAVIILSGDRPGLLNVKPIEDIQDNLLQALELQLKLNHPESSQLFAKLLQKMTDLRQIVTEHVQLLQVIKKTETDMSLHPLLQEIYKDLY
In short: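 Cells from the PPARg UAS-bla HEK293H line are plated and incubated 5 h at 37C. Compounds in DMSO are pinned in and left 17 h at 37C. LiveBLAzer B/G substrate is then added for 1 h at room temperature before fluorescence is measured.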

[15] = qHTS assay for small molecule activators of the heat shock response signaling pathway - cell viability counter screen (AID 743209); note: nearly all actives have a fitted effect of over 50% in size
In short: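 Cytotoxicity counter screen run in parallel with the HSE beta-lactamase reporter, using the same wells. HeLa HSE-bla cells received compound for 5 h at 37 C; ATP-based CellTiter-Glo luminescence was measured after 30 min at room temperature.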

[16] = target: Peroxisome proliferator-activated receptor gamma (Homo sapiens) (UniProt P37231); assay: qHTS assay to identify small molecule antagonists of the peroxisome proliferator-activated receptor gamma (PPARg) signaling pathway (AID 743191; calls by dose curve; note: nearly all actives have a fitted effect of over 30% in size; note: potency is the fitted concentration of half-maximal effect)
In short: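 GeneBLAzer PPARg UAS-bla HEK293H cells, 5 h post-plating, exposed to compounds 17 h at 37C. LiveBLAzer B/G FRET substrate added for 1 h at room temperature; beta-lactamase reporter read by fluorescence intensity.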

[17] = target: Estrogen receptor (Homo sapiens) (UniProt P03372); assay: qHTS assay to identify small molecule antagonists of the estrogen receptor alpha (ER-alpha) signaling pathway (AID 743069; active = well fitted curve in the direction sought with a large enough effect in the signal ratio in the repeat runs, not every such curve was filed as active; inconclusive = weak or mixed curves, or effect the other way; inactive = no such curve, though single readings can be large or run the other way; the % refers to the signal ratio; note: potency is the fitted concentration of half-maximal effect)
Estrogen receptor (Homo sapiens), sequence (P03372 whole entry, looked up): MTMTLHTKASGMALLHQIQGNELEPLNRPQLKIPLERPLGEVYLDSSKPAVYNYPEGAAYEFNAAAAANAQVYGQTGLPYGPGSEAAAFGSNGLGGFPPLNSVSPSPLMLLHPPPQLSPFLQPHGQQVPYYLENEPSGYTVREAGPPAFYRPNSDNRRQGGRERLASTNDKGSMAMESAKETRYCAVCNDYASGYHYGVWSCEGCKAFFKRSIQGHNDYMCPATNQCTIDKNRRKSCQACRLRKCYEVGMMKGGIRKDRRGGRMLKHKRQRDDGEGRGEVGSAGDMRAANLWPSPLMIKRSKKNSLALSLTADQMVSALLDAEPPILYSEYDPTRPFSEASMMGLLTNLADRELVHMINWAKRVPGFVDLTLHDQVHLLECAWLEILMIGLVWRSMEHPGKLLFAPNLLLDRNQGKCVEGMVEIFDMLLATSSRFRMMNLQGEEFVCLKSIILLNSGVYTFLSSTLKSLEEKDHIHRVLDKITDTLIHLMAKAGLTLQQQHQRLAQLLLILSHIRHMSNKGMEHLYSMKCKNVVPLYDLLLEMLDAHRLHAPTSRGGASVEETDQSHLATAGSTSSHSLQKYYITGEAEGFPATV
In short: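 Beta-lactamase FRET fluorescence is read after 2 hr at room temperature with LiveBLAzer B/G substrate. Before that, ER-alpha-bla HEK293 cells sit 4 hr after plating, then receive compound plus 17beta-estradiol and incubate 18 hr at 37C.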

[18] = target: Estrogen receptor (Homo sapiens) (UniProt P03372); assay: qHTS assay to identify small molecule agonists of the estrogen receptor alpha (ER-alpha) signaling pathway (AID 743075; calls by dose curve;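 note: HEK293 GripTite cells with ER-alpha and UAS-driven beta-lactamase reporter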)
[19] = target: Estrogen receptor (Homo sapiens) (UniProt P03372); assay: qHTS assay to identify small molecule agonists of the estrogen receptor alpha (ER-alpha) signaling pathway using the BG1 cell line (AID 743079); note: nearly all actives have a fitted effect of over 20% in size; note: potency is the fitted concentration of half-maximal effect
[20] = qHTS assay to identify small molecule antagonists of the estrogen receptor alpha (ER-alpha) signaling pathway using the BG1 cell line (AID 743080; calls by dose curve;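 note: BG1 cells stimulated with 17beta-estradiol alongside compound; nearly all actives have a fitted effect of over 25% in size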; note: potency is the fitted concentration of half-maximal effect)
In short: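 Luciferase inhibition measured with ONE-Glo after 30 min at RT in BG1Luc4E2 cells given test compounds and 17beta-estradiol for 21.5 h at 37 C; CellTiter-Fluor viability read in the same wells beforehand.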

| Compound | Potency [1] | Potency [2] | Potency [3] | Potency [4] | Potency [5] | Potency [6] | Potency [7] | Potency [8] | Potency [9] | Potency [10] | Potency [11] | outcome [12] | Potency [13] | Potency [14] | Potency [15] | Potency [16] | Potency [17] | Potency [18] | Potency [19] | Potency [20] |
| --- | --- | --- | --- | --- | --- | --- | --- | --- | --- | --- | --- | --- | --- | --- | --- | --- | --- | --- | --- | --- |
| CC(C)N(CCC(C(N)=O)(c1ccccc1)c1ccccn1)C(C)C (stereo not given) | inactive | inactive | inactive | inactive | inactive | inactive | inactive | inactive | inactive | inactive | inactive | inactive | inactive |  |  |  |  |  |  |  |
| Oc1ccc(Cl)c(Cl)c1Cl | inactive | inactive | inactive | inactive | inactive | inactive |  | inactive | inactive |  | inactive | inactive | inactive | inactive | inactive |  |  |  |  |  |
| CCCCCCCCOC(=O)c1ccc(C(=O)OCCCCCCCC)c(C(=O)OCCCCCCCC)c1 | inactive | inactive | inactive | inactive | inactive | inactive |  | inactive | inactive |  | inactive |  | inactive | inactive | inactive | inactive |  |  |  |  |
| COC1=CC(=O)O[C@@H](CCc2ccccc2)C1 | inactive | inactive | inactive | inactive | inactive |  |  | inactive | inactive |  | inactive | inactive | inactive |  | inactive |  |  |  |  |  |
| C[C@@H]1CC[C@H]2[C@@H](C)C(=O)O[C@@H]3O[C@@]4(C)CC[C@@H]1[C@]32OO4 | 2.37 µM (active) | inactive | inactive | inactive |  |  | inactive |  | inactive |  | inactive | inactive | inactive |  | inactive |  |  |  |  |  |
| CC1C(=O)C[C@]2(C(C)C)C[C@H]12 (stereo not given in full) | inactive | inactive |  | inactive | inactive | inactive | inactive | inactive | inactive | inactive | inactive | inactive | inactive | inactive | inactive | inactive |  |  |  |  |
| CCCCN=C=O | inactive | inactive |  | inactive | inactive | inactive |  | inactive |  |  | inactive | inactive | inactive | inactive | inactive | inactive |  |  |  |  |
| CCCN(CC1CC1)c1c([N+](=O)[O-])cc(C(F)(F)F)cc1[N+](=O)[O-] |  | inactive | inactive | inactive | inactive | inactive |  | inactive | inactive | inactive | inactive | inactive | inactive | inactive | inactive | inactive | inactive | inactive | inactive | inactive |
| CCCCC(O)(Cn1cncn1)c1ccc(Cl)cc1Cl (stereo not given) | 61.1 µM (active) |  | inactive |  | 48.5 µM (active) | 68.5 µM (active) | inactive |  |  |  |  |  | 54.9 µM (active) | inactive | inactive |  |  | inactive |  | 54.4 µM (active) |
| Cc1ccc(-c2c(Cl)nc(C#N)n2S(=O)(=O)N(C)C)cc1 | 13.7 µM (active) |  |  | inactive |  |  | inactive | inactive |  |  |  |  |  | inactive | inactive |  |  |  |  | 54.4 µM (active) |
| Cc1ccccc1C(=O)Nc1cccc(OC(C)C)c1 |  | inactive | inactive | inactive | inactive | inactive |  | inactive |  |  | inactive | inactive | inactive | inactive | inactive | 49 µM (active) | inactive | inactive | inactive | inactive |
| C/C(=C\c1ccccc1)[N+](=O)[O-] | 6.86 µM (active) |  |  |  | 19.3 µM (active) | 21.7 µM (active) | inactive |  | 21.9 µM (active) |  | 15.4 µM (active) |  | 19.5 µM (active) |  |  |  | 2.45 µM [cytotoxic] (active) | inactive |  |  |
| CC(C)N(C(=O)COc1nnc(C(F)(F)F)s1)c1ccc(F)cc1 |  | inactive | inactive | inactive | inactive | inactive |  | inactive | inactive |  | inactive |  |  | inactive |  | 7.76 µM (active) | inactive | inactive | inactive | inactive |
| O=C(N[C@H](c1ccccc1)[C@@H]1CN2CCC1CC2)c1c(Cl)ccc(C(F)(F)F)c1Cl | 39.2 µM (active) |  | inactive |  |  |  |  | 39.2 µM (active) | inactive |  | 49.3 µM (active) | inactive | 78.8 µM (active) |  |  | 4.97 µM (active) |  |  |  |  |
| CC(c1ccc(O)cc1)(c1ccc(O)cc1)c1ccc(O)cc1 | 61.1 µM (active) |  |  | inactive |  | inactive | inactive |  |  |  |  |  |  | inactive | inactive | 21.9 µM (active) | 21.9 µM [inconclusive] (active) |  | 27.3 µM (active) |  |
| CCC(C)(NC(=O)c1cc(Cl)c(C)c(Cl)c1)C(=O)CCl (stereo not given) | 8.69 µM (active) |  |  | inactive | 61.5 µM (active) |  |  |  | 39.1 µM (active) |  | 21.8 µM (active) |  | 49.3 µM (active) |  |  |  | 62 µM [inconclusive] (active) |  |  |  |
| C(=NC1CCCCC1)=NC1CCCCC1 |  | inactive | inactive |  | inactive and 1.37 µM (active) | inactive | inactive | inactive | 4.93 µM (active) and 3.47 µM (active) |  | 3.08 µM (active) and 3.06 µM (active) | inactive | inactive and 21.9 µM (active) |  | inactive |  | inactive and 3.89 µM [inconclusive] (active) | inactive | 13.8 µM (active) and inactive | 2.45 µM (active) and 2.43 µM (active) |
